Hits are enriched below; roughly 12% of the tested compounds scored in any of these assays.
Sfp PPTase inh: qHTS Assay for Inhibitors of Bacillus subtilis Sfp phosphopantetheinyl transferase (PPTase) | 4'-phosphopantetheinyl transferase ffp (Bacillus subtilis), Q9F4F7 | Biochemical Sfp PPTase activity, qHTS | Potency, µM, actives largely listed as inhibitors | actives 3.5% (n = 310,000);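 note: the enzyme is Sfp with the accession as filed and its product quenches rhodamine fluorescence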
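Reaction rates are the 30-min fluorescence difference (ex 525, em 598 nm) in wells containing 15 nM Sfp, 5 uM rhodamine-CoA and 12.5 uM BHQ-2-YbbR at pH 7.6 with 10 mM MgCl2.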
HP1b chromo inh: HTS for Inhibitors of HP1-beta Chromodomain Interactions with Methylated Histone Tails | Potency, µM (highest dose often 114 µM), usual class: inhibitors | AlphaScreen HP1-beta / biotin-H3K9me3 peptide binding | actives 0.56% (n = 390,000) | Chromobox protein homolog 1 (Homo sapiens), P83916 | AID 540317, 2011; note: nearly all actives have a fitted effect of over 70% in size
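AlphaScreen: HP1-beta (50 nM) preformed 30 min with biotin-H3(1-18)K9me3 peptide (50 nM) in PBS pH 7.4, 0.01% Tween-20. Compound added for 30 min at RT, then streptavidin donor/nickel chelate acceptor beads (10 ug/mL) for 30 min.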
BAZ2B block: qHTS Assay for Inhibitors of BAZ2B; Bromodomain adjacent to zinc finger domain protein 2B (Homo sapiens), Q9UIF8; AlphaScreen BAZ2B-H3K14Ac peptide displacement; Potency, µM (doses to about 114 µM), actives largely listed as inhibitors; actives 4.4% (n = 360,000); AID 504333, 2011; note: nearly all actives have a fitted effect of over 60% in size
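BAZ2B (50 nM) with biotin-H3(5-23)K14Ac peptide (50 nM) in PBS pH 7.4, 0.01% Tween-20, preformed 30 min, then compound 30 min at room temperature; top concentration 110uM. AlphaScreen streptavidin donor/nickel chelate acceptor beads (10 ug/mL final), 20 min dark, signal read.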
JMJD2A Tudor inh: qHTS Assay for Inhibitors of JMJD2A-Tudor Domain; Potency, µM (titrated, usually from 114 µM), actives largely listed as inhibitors; AlphaScreen JMJD2A-Tudor / H3K4me3 peptide binding; Lysine-specific demethylase 4A (Homo sapiens), O75164; actives 4.4% (n = 390,000); AID 504339, 2011; note: nearly all actives have a fitted effect of over 50% in size
Target sequence (O75164 whole entry, looked up, the tested form may be a part): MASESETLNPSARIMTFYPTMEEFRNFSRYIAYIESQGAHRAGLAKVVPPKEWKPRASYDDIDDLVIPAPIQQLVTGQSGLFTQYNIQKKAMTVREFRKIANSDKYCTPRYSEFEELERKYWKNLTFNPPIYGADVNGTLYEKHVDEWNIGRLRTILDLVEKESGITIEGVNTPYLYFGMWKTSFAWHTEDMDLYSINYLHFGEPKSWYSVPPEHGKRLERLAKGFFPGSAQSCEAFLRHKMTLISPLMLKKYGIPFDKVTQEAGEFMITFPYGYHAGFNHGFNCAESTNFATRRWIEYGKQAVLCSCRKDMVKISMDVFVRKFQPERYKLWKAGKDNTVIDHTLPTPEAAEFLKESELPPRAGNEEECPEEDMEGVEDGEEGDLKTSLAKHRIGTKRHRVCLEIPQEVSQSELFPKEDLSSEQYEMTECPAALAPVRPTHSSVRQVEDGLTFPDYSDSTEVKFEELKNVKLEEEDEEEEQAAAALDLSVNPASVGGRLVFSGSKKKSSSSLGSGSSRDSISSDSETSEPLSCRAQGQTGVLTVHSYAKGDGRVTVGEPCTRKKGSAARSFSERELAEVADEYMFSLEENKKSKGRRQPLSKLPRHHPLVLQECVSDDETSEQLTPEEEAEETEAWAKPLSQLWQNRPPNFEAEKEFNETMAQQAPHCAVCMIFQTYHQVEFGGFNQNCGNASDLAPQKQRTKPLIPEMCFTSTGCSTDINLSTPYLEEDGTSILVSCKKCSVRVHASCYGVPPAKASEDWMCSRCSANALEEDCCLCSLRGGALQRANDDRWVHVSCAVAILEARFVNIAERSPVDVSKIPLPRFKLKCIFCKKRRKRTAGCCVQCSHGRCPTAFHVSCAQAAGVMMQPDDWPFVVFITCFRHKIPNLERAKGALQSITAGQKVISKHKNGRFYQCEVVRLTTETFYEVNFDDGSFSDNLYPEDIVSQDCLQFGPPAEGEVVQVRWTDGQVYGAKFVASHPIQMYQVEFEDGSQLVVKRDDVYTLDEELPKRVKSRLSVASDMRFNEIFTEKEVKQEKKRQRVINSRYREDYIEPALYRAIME
G9a inh: qHTS Assay for Inhibitors of Histone Lysine Methyltransferase G9a; actives 8.8% (n = 350,000); G9a H3K9 monomethylation, AlphaScreen, 2 h; Potency, µM (series often up to 102 µM), hits mostly inhibitors; note: nearly all actives have a fitted effect of over 75% in size
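Readings reflect AlphaScreen signal from monomethyl-H3K9 antibody detection. HMT at 20 nM; substrate b-H3K9 500 nM; cofactor SAM 20 uM; 2 h RT reaction; compounds tested as titrations in qHTS with 15 min preincubation.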
Numbers stand for hits; n = inactive; u = inconclusive; x = no result given; [ ] = remark or other dose. Calls come from the whole dose curve; as a rule, active = well fitted curve in the direction sought with a large enough effect; inconclusive = small, poorly fitted or top-dose-only effect, or another doubt; inactive = no such curve, though single readings can be large; an effect the other way counts as inactive or inconclusive.

SMILES	Sfp PPTase inh	HP1b chromo inh	BAZ2B block	JMJD2A Tudor inh	G9a inh
C/C(=N/NC(=O)c1sc(NS(=O)(=O)c2ccccc2)nc1C)c1sc(N)nc1C	n	n	u	u	50µM
COc1ccc(NC(=O)CCN2C(=O)c3ccccc3C2=O)c(OC)c1	n	n	n	n	n
Cn1cccc1Cc1nnc(SCC(=O)NC2CCCC2)n1CCc1ccccc1	n	n	n	u	79.4µM
COc1cccc(/C=C2\SC(=S)N(NS(=O)(=O)c3ccccc3)C2=O)c1OC	n	n	n	u	39.8µM
C(=C\c1nc(N2CCCCCC2)c2ccccc2n1)/c1ccccc1	28µM	n	n	n	n
COc1ccc(CCNC(=O)Cn2c(-c3ccc(F)cc3)cc(C(C)=O)c2C)cc1OC	x	n	n	n	n
CCC(=O)O[C@@]1(C(=O)CCl)[C@@H](C)C[C@@H]2[C@H]3CCC4=CC(=O)C=C[C@@]4(C)[C@]3(F)[C@@H](O)C[C@@]21C	n	x	x	x	n[21.5 µM]
COc1ccc2c(c1)C=C(C(=O)OCc1cccnc1)CO2	n	n	n	35µM	n
COc1cccc(C(=O)Nc2ccc(NC(=O)C3CC3)nc2)c1	n	n	n	n	40µM
CN1CCN(c2ccc(S(=O)(=O)N3CCCCC3)cc2NC(=O)COc2ccc([N+](=O)[O-])cc2)CC1	x	n	n	n	u
COc1cc2nc(NCCC(C)C)n3nc(-c4ccccc4)nc3c2cc1OC	x	n	n	n	n
O=C(CN1C(=O)/C(=C/c2ccco2)SC1=S)NC1CCS(=O)(=O)C1 (stereo not drawn)	25µM	n	u	u	40µM
COC(=O)[C@]1(Cc2ccccc2)N[C@H](CN(C)C(=O)Nc2ccc(C)cc2)[C@@H]2C(=O)N(C)C(=O)[C@@H]21	x	n	x	n	x
S=C(N/N=C/c1cccc2ccccc12)Nc1cccc(Cl)c1	n	n	79µM	n	n
COc1cccc(NC(=O)COC(=O)CCCC2=NS(=O)(=O)c3ccccc3N2)c1	n	n	n	n	x
COc1ccccc1N1CCN(/N=C/c2ccc([N+](=O)[O-])cc2)CC1	n	u	18µM	28µM	18µM
O=C1c2ccccc2C(=O)N1CCSc1n[nH]c(=S)s1	50µM	u	u	18µM	1.3µM
N/C(=N\OC(=O)c1ccccc1[N+](=O)[O-])c1ccccn1	n	n	n	n	3.2µM
COc1ccc(Br)cc1S(=O)(=O)NNC(=O)c1c(C)nc2ccccn12	n	n	n	n[11.4 µM]	79µM
Cc1ccc(C)c(N2CCN(S(=O)(=O)c3c(C(=O)N4CCC(C)CC4)c(C)n(C)c3C)CC2)c1	x	n	50µM	u	n[12.7 µM]
Fc1ccc(CN2CCN(c3ncnc4scc(-c5ccccc5)c34)CC2)cc1	n	n	n	u	n[2.33 µM]
C=C1C[C@H](OC(=O)C(C)(O)CCl)C2C(=C)C(=O)O[C@@H]2C2C1C[C@H](O)[C@]2(O)CCl (stereo partly drawn)	n	x	x	x	x
COc1ccc(CNC(=O)[C@@H]2CCCN2C(=O)[C@@H]2Cc3ccccc3CN2C(=O)OC(C)(C)C)cc1	n	n	n	n	n
Cc1cc(C)cc(N2CC(c3nnc(NC(=O)c4ccco4)s3)CC2=O)c1 (stereo not drawn)	x	n	n	n	n
CCC(C)NC(=O)C1(N2C(=O)c3ccccc3C2=O)CCCC1 (stereo not drawn)	x	n	x	n	x
SMILES	Sfp PPTase inh	HP1b chromo inh	BAZ2B block	JMJD2A Tudor inh	G9a inh
Cc1ccc(CNC(=O)CCCCn2c(=O)c3ccccc3n(Cc3c(C)cc(C)cc3C)c2=O)cc1	x	n	n	n	n
O=c1[nH]c(N/N=C/c2ccccc2Br)nnc1-c1ccccc1	50µM	n	n	n	n
CC(=O)c1c(C)[nH]c(C(=O)NC2=NCCS2)c1C	n	n	50.1µM	n	n[12.7 µM]
S=C(Nc1ccccc1)N1CCN(C/C=C/c2ccccc2)CC1	n	n	n	n	u
CCOc1ccc2nc(N(CCN(C)C)C(=O)c3cc4ccccc4cc3OC)sc2c1	u	u	u	39.8µM	50.1µM
COc1ccc(C)cc1-n1cnc2cc(C(=O)NC3CCCC3)ccc21	x	n	n	n	n
Cc1ccc(-c2nc3c(C)cccn3c2Nc2ccccc2C)s1	x	u	15.8µM	44.7µM	14.1µM
